± gives the standard deviation of the averaged measurements.
Tests used:
[1] = test system: DLD1; test: cell viability (CellTiter-Glo) relative to plate median (fraction of plate median); higher = more viable cells; conditions: 5 µM; treatment time 24 h; reporter: 7TFP
In short: (§1)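 Two independent replicates were averaged for each reported value. Library compounds were applied at a final 5 µM for 24 h to colorectal cancer cell lines stably expressing lentiviral TCF/Wnt firefly luciferase reporters. Firefly luciferase or CellTiterGlo luminescence from each well was normalised to the plate median.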

[2] = test system: HCT116; test: as above; conditions: 5 µM; treatment time 24 h; reporter: TCF4/Wnt
In short: as §1

[3] = test system: SW480; test: as above; conditions: 5 µM; treatment time 24 h; reporter: 7TFP
In short: as §1

[4] = test system: DLD1; test: TCF/Wnt firefly luciferase reporter signal relative to plate median (fraction of plate median); higher = higher Wnt reporter signal; conditions: 5 µM; treatment time 24 h; reporter: 7TFP
In short: as §1

[5] = test system: SW480; test: as above; conditions: 5 µM; treatment time 24 h; reporter: 7TFP
In short: as §1

Row | Structure (SMILES) | cell viability [1] | cell viability [2] | cell viability [3] | TCF/Wnt firefly luciferase reporter signal [4] | TCF/Wnt firefly luciferase reporter signal [5]
1 | CCC(C)C(=O)OC1[C@@H]2CC3=C4CC(=O)O[C@@H](c5ccoc5)[C@]4(C)CCC3[C@@](C)(C2=O)[C@@H](CC(=O)OC)C1(C)C (stereo not given in full) | 1.085 ± 0.0071 | 1.19 ± 0.092 | 1.18 ± 0.092 | 1.15 ± 0.15 | 0.938 ± 0.088
2 | CN(C)CCC=C1c2ccccc2COc2ccccc21 | 0.994 ± 0.052 | 1.01 ± 0.021 | 0.949 ± 0.032 | 1.06 ± 0.028 | 1.07 ± 0.014
3 | COc1ccc(-c2coc3cc(OC(C)=O)cc(OC(C)=O)c3c2=O)cc1 | 1.01 ± 0.023 | 0.994 ± 0.079 | 0.976 ± 0.0057 | 1.34 ± 0.3 | 1.23 ± 0.16
4 | COC(=O)C1=C(C)NC(C)=C(C(=O)OC)C1c1ccccc1[N+](=O)[O-] | 1.05 ± 0.14 | 0.995 ± 0.11 | 1.06 ± 0.028 | 1.04 ± 0.11 | 1.06 ± 0.078
5 | C[C@H]1CC[C@@H](C(C)(C)O)CC2=C1CC[C@@H]2C | 0.964 ± 0.079 | 1.025 ± 0.0071 | 0.9715 ± 0.0078 | 0.907 ± 0.11 | 0.86 ± 0.016
6 | O=C(c1c[nH]c2ccccc12)C(O)CO (stereo not given) [1-(3-Indolyl)-2,3-dihydroxypropan-1-one] | 0.989 ± 0.072 | 1.02 ± 0.06 | 0.966 ± 0.046 | 1.12 ± 0.028 | 1 ± 0.079
7 | COc1cc([S+](C)[O-])ccc1-c1nc2cccnc2[nH]1 (stereo not given) | 0.968 ± 0.028 | 0.979 ± 0.058 | 0.953 ± 0.025 | 0.907 ± 0.22 | 0.794 ± 0.057
8 | Cc1cc(C2CCCCC2)n(O)c(=O)c1 | 1.02 ± 0.014 | 0.454 ± 0.12 | 1.24 ± 0.18 | 0.795 ± 0.077 | 1 ± 0.13
9 | CC(C)=CCc1c(O)cc(C)oc1=O | 1.05 ± 0.17 | 1.07 ± 0.12 | 1.055 ± 0.0071 | 1.06 ± 0.1 | 1.03 ± 0.071
10 | CN(C)[C@@H]1C(O)=C(C(N)=O)C(=O)[C@@]2(O)C(O)=C3C(=O)c4c(O)cccc4[C@@](C)(O)[C@H]3C[C@@H]12 | 0.988 ± 0.074 | 1.04 ± 0.093 | 1 ± 0.024 | 0.911 ± 0.11 | 0.839 ± 0.031
11 | COc1c(O)cc2oc3cc(O)c(CC=C(C)C)c(O)c3c(=O)c2c1CC=C(C)C [alpha-MANGOSTIN] | 1.055 ± 0.0071 | 1.15 ± 0.021 | 1.01 ± 0.015 | 1.04 ± 0.24 | 0.941 ± 0.076
12 | CCN(CC)C(=O)N1CCN(C)CC1 | 0.9275 ± 0.0035 | 0.89 ± 0.079 | 1.03 ± 0.021 | 0.981 ± 0.098 | 1.09 ± 0.021
13 | COc1cccc(O)c1O | 0.938 ± 0.059 | 0.905 ± 0.11 | 0.942 ± 0.0028 | 0.96 ± 0.099 | 0.978 ± 0.088
14 | CC#C[C@]1(O)CC[C@H]2[C@@H]3CCC4=CC(=O)CCC4=C3[C@@H](c3ccc(N(C)C)cc3)C[C@@]21C | 0.972 ± 0.023 | 1.04 ± 0.12 | 0.931 ± 0.042 | 0.891 ± 0.05 | 1.01 ± 0.063
15 | CC1=C2C(O)C(=O)OC3CC4C(C)(C)C(=O)C=C[C@]4(C)C(CC1)[C@]23C (stereo not given in full) | 0.931 ± 0.015 | 0.97 ± 0.13 | 1.015 ± 0.0071 | 1.01 ± 0.14 | 1.14 ± 0.05
16 | O=C(O)P(=O)(O)O | 1.06 ± 0.028 | 0.965 ± 0.05 | 1 ± 0.011 | 0.834 ± 0.0092 | 0.944 ± 0.031
17 | CN[C@@H]1[C@H](O[C@H]2[C@H](O[C@H]3[C@H](O)[C@@H](O)[C@H](N=C(N)N)[C@@H](O)[C@@H]3N=C(N)N)O[C@@H](C)[C@]2(O)C=O)O[C@@H](CO)[C@H](O)[C@H]1O | 0.962 ± 0.097 | 0.936 ± 0.044 | 1.07 ± 0.078 | 0.817 ± 0.0014 | 0.935 ± 0.0028

Row | Structure (SMILES) | cell viability [1] | cell viability [2] | cell viability [3] | TCF/Wnt firefly luciferase reporter signal [4] | TCF/Wnt firefly luciferase reporter signal [5]
18 | COC1=C(O)C(=O)c2c(cc3oc(C(C)=O)c(O)c3c2O)C1=O | 1.03 ± 0.055 | 1.07 ± 0.064 | 0.985 ± 0.064 | 1.05 ± 0.11 | 0.949 ± 0.027
19 | CC(=O)C12OC(C)(c3ccccc3)OC1CC1C3CCC4=CC(=O)CCC4(C)C3CCC12C (stereo not given) | 0.963 ± 0.039 | 0.987 ± 0.033 | 0.976 ± 0.035 | 0.977 ± 0.061 | 0.939 ± 0.067
20 | CC12CCC3C(CC3(C)C)C(C)(CCC1=O)O2 (stereo not given) | 0.908 ± 0.033 | 0.972 ± 0.069 | 0.892 ± 0.016 | 0.883 ± 0.23 | 0.889 ± 0.13
21 | C#C[C@]1(O)CC[C@H]2[C@@H]3CCC4=CC(=O)CC[C@@H]4[C@H]3CC[C@@]21C | 1.15 ± 0.085 | 0.9935 ± 0.0092 | 1.04 ± 0.064 | 0.847 ± 0.27 | 0.931 ± 0.03
22 | O=C(Cc1cccs1)N[C@@H]1C(=O)N2C(C(=O)[O-])=C(C[n+]3ccccc3)CS[C@H]12 | 0.979 ± 0.073 | 0.944 ± 0.057 | 1.01 | 0.9975 ± 0.0035 | 0.889 ± 0.0057
23 | C[N+](C)(C)CCCCCC[N+](C)(C)C | 1.01 ± 0.027 | 0.903 ± 0.022 | 0.93 ± 0.072 | 1.09 ± 0.21 | 1.1 ± 0.11
24 | CC(=O)O[C@]1(C(C)=O)CC[C@H]2[C@@H]3C=C(C)C4=CC(=O)CC[C@]4(C)[C@H]3CC[C@@]21C | 0.988 ± 0.088 | 0.971 ± 0.037 | 0.984 ± 0.037 | 1.03 ± 0.086 | 1 ± 0.04
25 | COc1cccc2c(C)cc(=O)[nH]c12 | 1.05 ± 0.15 | 1.07 ± 0.11 | 1.02 ± 0.09 | 1.05 ± 0.064 | 1.11 ± 0.085
26 | CCOC(=O)OC(C)OC(=O)[C@@H]1N2C(=O)[C@@H](NC(=O)[C@H](N)c3ccccc3)[C@H]2SC1(C)C (stereo not given in full) | 1.05 ± 0.014 | 1.01 ± 0.071 | 1.01 ± 0.014 | 1.09 ± 0.12 | 1.08 ± 0.035
27 | CC(C)=CCc1c2c(c3occ(-c4ccc(O)cc4)c(=O)c3c1O)C=CC(C)(C)O2 | 0.955 ± 0.093 | 0.98 ± 0.028 | 0.99 ± 0.015 | 1.1 ± 0.099 | 0.914 ± 0.099
28 | C[N+]1(C)[C@@H]2CC[C@H]1C[C@@H](OC(=O)C(O)c1ccccc1)C2 (stereo not given in full) | 1.08 ± 0.035 | 0.941 ± 0.079 | 1.085 ± 0.0071 | 1.1 ± 0.042 | 1.01 ± 0.15
29 | CC1(C)CC2C1CCC1(C)OC1CCC2(C)O (stereo not given) | 0.995 ± 0.036 | 1 ± 0.067 | 0.975 ± 0.0071 | 1.07 ± 0.078 | 1 ± 0.065
30 | OC[C@H]1O[C@H]([S-])[C@H](O)[C@@H](O)[C@@H]1O.[Au+] | 0.945 ± 0.21 | 0.921 ± 0.019 | 1.11 ± 0.021 | 0.891 ± 0.12 | 0.265 ± 0.088
31 | CN(C)CCCN1c2ccccc2Sc2ccccc21 | 0.908 ± 0.056 | 0.908 ± 0.032 | 0.96 ± 0.071 | 0.92 ± 0.021 | 0.895 ± 0.069
32 | O=C(O)CN(CC(=O)O)Cc1cc2c(cc1O)Oc1cc(O)c(CN(CC(=O)O)CC(=O)O)cc1C21OC(=O)c2ccccc21 | 0.965 ± 0.03 | 0.914 ± 0.089 | 0.96 ± 0.053 | 0.909 ± 0.13 | 0.895 ± 0.12
33 | NC(N)=Nc1nc(CSCC/C(N)=N/S(N)(=O)=O)cs1 | 1 ± 0.083 | 1.01 ± 0.028 | 0.916 ± 0.054 | 1.12 ± 0.092 | 1.11 ± 0.035

— the supplement of paper PMC6522484
